32 molecules from PubChem BioAssay (EPA / NIEHS) can be followed below.

Where “and” joins values, the source holds several entries; their conditions need not be identical. Identical values can stand only once. Inconclusive results are not listed. Calls of active or inactive are those of the source. The calls were made as follows: active = hit-call score of the fitted dose curve at least 0.9, where 1 is the maximum; inconclusive = response in the unintended direction; inactive = score below 0.9.

The term AC50 denotes the concentration at which the activity in the assay is half-maximal.

A short description of one assay: ATG_XTT_Cytotoxicity: Cytotoxicity Assessment in the Attagene TRANS-FACTORIAL HepG2 Assay (AID 2283584).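 As to AC50: cells exposed to compound for 24 h before reading; active means loss of viability signal versus DMSO baseline.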 The method, boiled down:
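HepG2 human liver cells, transiently transfected with multiple GAL4-UAS reporter units, were dosed and read at 24 h by XTT as cell number. Loss of signal was fitted relative to DMSO negative control baseline.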
`NC(=NCCCCCCN=C(N)/N=C(\N)Nc1ccc(Cl)cc1)/N=C(\N)Nc1ccc(Cl)cc1`: the AC50 is 31.6 µM (active). As to `CCCC=O`, the molecule was classed as inactive. `CCC(C)c1nccnc1OC` (stereo not drawn): the molecule was called inactive. `O=C(O)C(=O)O`: the outcome was inactive. On the same count and under the same terms, for `CCN(CC)CC` the value was “inactive”; for `Clc1ccc(Nc2nnc(Cc3ccncc3)c3ccccc23)cc1`, “inactive”; for `NCc1cccc(CN)c1`, “inactive”. Same read-out and setting: under `CCC(=O)O` stands “inactive”. With `CCCCCCCCC1CCC(=O)O1` (stereo not drawn), the result was inactive.

Turning to `c1ccc(CNc2ncnc3c2ncn3C2CCCCO2)cc1` (stereo not drawn), the molecule was called inactive. Still for that read-out and setting: for `Cc1ccc(S(=O)(=O)O)cc1` the value was “inactive”; for `CC(=O)CC(C)C`, “inactive”; for `C[C@]12CC[C@@H]3c4ccc(O)cc4CC[C@H]3[C@@H]1C[C@@H](O)[C@@H]2O`, “inactive”. Same read-out and setting: under `Cc1ccc(C(=O)c2ccccc2)cc1` stands “inactive”. Still for that read-out and setting: under `CCC1CO1` (stereo not drawn) stands “inactive”. Turning to `CCCCCCCCCCCCCCCC(=O)OC`, the call was inactive. On the same count and under the same terms, for `CC(=O)Nc1ccc(S(N)(=O)=O)cc1` the value was “inactive”; for `O=C1c2ccccc2C(=O)c2c(O)c(O)cc(O)c21`, “inactive”. On the same count and under the same terms, for `NCCN` the value was “inactive”; for `COC(=O)CC(C(C)=O)C(=O)OC` (stereo not drawn), “inactive”; for `CCOC(=O)CN[C@@H](C(=O)N1CC[C@H]1C(=O)NCc1ccc(/C(N)=N/O)cc1)C1CCCCC1`, “inactive”.

As for `OCC1CCC(CO)CC1` (stereo not drawn), the call was inactive.

With `CC(C)C=O`, the molecule was called inactive. `Cc1ccc(C)c(S(=O)(=O)O)c1`: the outcome was inactive.

Take `CC(C)(C)C1CCCCC1O` (stereo not drawn): the call was inactive.

The nature of the next assay: TOX21_p53_BLA_p2_viability: Viability Assessment in the Tox21 HCT-116 p53 Agonism Beta-lactamase Assay, Phase 2 (AID 2283591).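 Also: compound exposure lasted 16 h at 37 °C; actives lower the ATP signal meaning cytotoxicity.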 In a few lines:
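Cytotoxicity readout: CellTiter-Glo ATP luminescence, 30 min at room temperature, after the beta-lactamase read. Cells were HCT116 exposed 16 h at 37C to compounds pin-transferred at 217-fold dilution from DMSO stocks.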
Take `CCCC=O`: the outcome was inactive. The same measure, in the same setting: for `CCN(CC)CC` the value was “inactive”; for `CC1=NN(c2ccccc2)C(=O)C1`, “inactive”; for `NCc1cccc(CN)c1`, “inactive”. Same read-out and setting: under `CCCCCCCCC1CCC(=O)O1` (stereo not drawn) stands “inactive”. Consider `c1ccc(CNc2ncnc3c2ncn3C2CCCCO2)cc1` (stereo not drawn), for which the call was inactive.

On to `Cc1ccc(S(=O)(=O)O)cc1`, for which the molecule was classed as inactive.

On to `CCOCCOCC`, for which the call was inactive.

For `CC(=O)CC(C)C`, the molecule was called inactive. In the case of `C=CC(C)(CCC=C(C)C)OC(C)=O` (stereo not drawn), the molecule was called inactive. Turning to `CCCCCCCCCCCCOC(=O)c1cc(O)c(O)c(O)c1`, the AC50 is 21.7 µM (active) and 28.2 µM (active). Turning to `O=C(c1cc(O)c(O)c(O)c1)c1ccc(O)c(O)c1O`, the molecule was classed as inactive. As to `CCCCCCCCCCCCCCCC(=O)OC`, the call was inactive. Same read-out and setting: for `CC(=O)Nc1ccc(S(N)(=O)=O)cc1` the value was “inactive”. With `O=C1c2ccccc2C(=O)c2c(O)c(O)cc(O)c21`, the molecule was classed as inactive. Regarding `NCCN`, the molecule was classed as inactive.

For `COC(=O)CC(C(C)=O)C(=O)OC` (stereo not drawn), the outcome was inactive. In the case of `COCN(COC)c1nc(N(COC)COC)nc(N(COC)COC)n1`, the call was inactive. Turning to `OCC1CCC(CO)CC1` (stereo not drawn), the molecule was called inactive. With `CC(C)C=O`, the outcome was inactive. On the same count and under the same terms, for `Cc1cc(C(C)(C)C)c(O)c(C(C)(C)C)c1` the value was “inactive”; for `Cc1ccc(C)c(S(=O)(=O)O)c1`, “inactive”. On the same count and under the same terms, for `CC(C)(C)C1CCCCC1O` (stereo not drawn) the value was “inactive”.
